An excerpt weighted towards active compounds, which were near 4% of everything screened.
Rv3671c inh: Rv3671c (M. tuberculosis) protease inhibition. P9WHR9. inhibition, % at 5.96 µM. actives 0.048% (n = 320,000); in the data active = inhibition above about 38%;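 note: extracellular domain of Rv3671c used as enzyme; 0% = enzyme with DMSO and 100% = no enzyme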
GDH-TPI counter: inhibits GDH-TPI coupling enzymes, artifact for Mtb FBA screen. inhibition, % at 4.8 µM. actives 1.2% (n = 360,000). AID 588335. GDH-TPI coupled enzyme counterscreen, NADH absorbance; in the data active = inhibition above about 30%;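 note: 0% = DMSO wells and 100% = wells lacking the enzyme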
Mtb bLac sens: beta-lactam sensitization of Mtb H37Rv. M. tuberculosis H37Rv growth with meropenem, percent inhibition. inhibition, % at 25 µM. actives 0.27% (n = 330,000). AID 434955;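 note: growth measured after seven days incubation then overnight dye step; 0% = bacteria only wells and 100% = bacteria with antibiotic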
RecA splice inh: blocks M. tuberculosis RecA intein splicing; actives 0.75% (n = 290,000); P9WHJ3; cell-free RecA intein splicing, fluorescence; inhibition, % (no concentration beside the values); in the data active = inhibition above about 30%; inconclusive = no clear call, values can overlap the other calls;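 note: 0% = vehicle wells and 100% = reference inhibitor control wells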
UGM FP inh: Mtb UDP-galactopyranose mutase inhibition. AID 504406. purified UGM, fluorescence polarization probe displacement. actives 0.06% (n = 320,000). P9WIQ1. inhibition, % at 10 µM; in the data active = inhibition above about 10%, passing the limit was not always enough; inconclusive = no clear call, values can overlap the other calls
FBA Mtb inh: inhibitors of M. tuberculosis fructose-bisphosphate aldolase. purified M. tuberculosis FBA, fluorescence read-out. inhibition, % at 1 µM. actives 2.3% (n = 360,000). AID 588726; in the data active = inhibition above about 27%;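 note: 0% = vehicle and 100% = reference inhibitor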
Target sequence (P9WQA3 whole entry, looked up): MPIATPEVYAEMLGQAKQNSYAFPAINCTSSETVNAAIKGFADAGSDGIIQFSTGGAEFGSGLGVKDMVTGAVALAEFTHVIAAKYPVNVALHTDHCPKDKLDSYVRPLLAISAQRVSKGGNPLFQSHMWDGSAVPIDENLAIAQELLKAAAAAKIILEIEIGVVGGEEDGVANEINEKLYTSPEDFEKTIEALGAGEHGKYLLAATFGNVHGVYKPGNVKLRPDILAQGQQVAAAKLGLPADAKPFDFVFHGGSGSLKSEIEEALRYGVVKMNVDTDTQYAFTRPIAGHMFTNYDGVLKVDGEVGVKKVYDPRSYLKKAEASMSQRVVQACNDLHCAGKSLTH
GFP chromo cs: counter-screen: blocks GFP chromophore formation. shares compounds with RecA splice inh. cell-free GFP chromophore formation, fluorescence. EC50, µM. actives 83% (n = 2,100). AID 434968
* marks the source's active call; other numbers are inactive results. Unless noted, the rule behind the calls is not given here.

Screening COc1cccc2sc(=NC(=O)CS(=O)(=O)c3ccc(Cl)cc3)n(C)c12 returned Rv3671c inh 11, GDH-TPI counter -1, Mtb bLac sens 98, RecA splice inh 2, UGM FP inh -2 and FBA Mtb inh 1.
For CCOC(=O)C1CCN(Cc2cc(C(C)C)c(O)c(C(C)C)c2)CC1 the results were Rv3671c inh -6, GDH-TPI counter 0, Mtb bLac sens -2, RecA splice inh 59*, UGM FP inh 0, FBA Mtb inh -1 and GFP chromo cs >38.
CCC(=O)Nc1cccc(-c2ccc(N3CCCCC3)nn2)c1 was read as Rv3671c inh 1, GDH-TPI counter 5, Mtb bLac sens inconclusive, RecA splice inh 6, UGM FP inh 0 and FBA Mtb inh 6.
COc1ccccc1C(=O)N/C(=C\c1cn(C)c2ccccc12)C(=O)NCCN1CCOCC1 was read as GDH-TPI counter 22 and FBA Mtb inh -2.
For CC(C)CCNC(=O)c1cc2c(=O)[nH]c3ccccc3c2s1 the results were Rv3671c inh -12, GDH-TPI counter 14, Mtb bLac sens -3, RecA splice inh 2, UGM FP inh 2 and FBA Mtb inh 9.
Cc1ccc(/C=C2\SC(N3CCN(C(c4ccccc4)c4ccccc4)CC3)=NC2=O)o1 was read as Rv3671c inh -7, GDH-TPI counter 3, Mtb bLac sens 74, RecA splice inh 33*, UGM FP inh 0, FBA Mtb inh 1 and GFP chromo cs >38.
`O=C(OCC(=O)N1CCC(Cc2ccccc2)CC1)c1ccc(O)cc1` gave GDH-TPI counter -1 and FBA Mtb inh -2.
`CCCNC(=O)c1c(N)n(Cc2ccco2)c2nc3ccccc3nc12` gave Rv3671c inh 2, Mtb bLac sens 1, RecA splice inh -498 and UGM FP inh 0.
For CCC(C)[C@H](NC(=O)NC1CCN(Cc2ccccc2)CC1)C(=O)OC (stereo partly specified) the results were Rv3671c inh 12, GDH-TPI counter 5, Mtb bLac sens 0, RecA splice inh 38*, UGM FP inh 1, FBA Mtb inh -1 and GFP chromo cs >38.
CCC(OC(=O)c1ccco1)C(=O)NCc1ccc2c(c1)OCO2 (stereo unspecified) was read as Rv3671c inh -2, GDH-TPI counter 4, Mtb bLac sens 1, RecA splice inh 6, UGM FP inh 0 and FBA Mtb inh 4.
Screening CCc1ccc(OCC(=O)N/N=C2\CC(=O)c3ccccc32)cc1 returned Rv3671c inh -68, GDH-TPI counter 12, Mtb bLac sens -13, RecA splice inh 53*, UGM FP inh 2, FBA Mtb inh -1 and GFP chromo cs 8.8*.
`CCOc1ccc(CN2CCNC(=O)C2CC(=O)NCc2csc(C(C)C)n2)cc1` (stereo unspecified) gave GDH-TPI counter 13, RecA splice inh 6 and FBA Mtb inh 3.
Screening O=C1C=C(NCc2ccccc2)c2ccccc2C1=O returned GDH-TPI counter -10, RecA splice inh 92*, FBA Mtb inh -2 and GFP chromo cs 0.86*.
Screening O=c1c(O)c(-c2ccccc2)oc2cc(O)cc(O)c12 returned Rv3671c inh -17, GDH-TPI counter 28, Mtb bLac sens -3 and FBA Mtb inh 1.
For O=C1c2ccccc2-n2c1nc1ccccc1c2=O the results were Rv3671c inh -7, GDH-TPI counter 13, Mtb bLac sens 98, RecA splice inh 71*, UGM FP inh -1, FBA Mtb inh -2 and GFP chromo cs 1.3*.
Screening N#C/C(=C\c1cc(Cl)c(OCc2ccc(Cl)cc2)c(Cl)c1)C(N)=O returned Rv3671c inh -11, Mtb bLac sens 19, RecA splice inh 44*, UGM FP inh 0 and GFP chromo cs >38.
`COc1cccc(C(=O)Nc2cc(C(=O)NCc3ccc(C)cc3)ccc2N2CCC3(CC2)CC(c2cccc(Br)c2)=NO3)c1` gave Rv3671c inh -5, GDH-TPI counter 3, Mtb bLac sens -1, UGM FP inh 0 and FBA Mtb inh -1.
`COc1ccc(C(=O)NNC(=S)NC(=O)/C=C/c2cccs2)cc1` gave Rv3671c inh 6, GDH-TPI counter 0, Mtb bLac sens 99, RecA splice inh 3, UGM FP inh 1 and FBA Mtb inh 0.
For CCCCCCCCCCC[N+](C)(C)CC/C=C1/c2ccccc2Sc2ccc(Cl)cc21 the results were Rv3671c inh 3, GDH-TPI counter 5, Mtb bLac sens 100, RecA splice inh 63*, UGM FP inh -4, FBA Mtb inh -1 and GFP chromo cs 9.5*.
For COc1ccc([C@@H]2CC(=O)c3c(O)cc(O[C@@H]4O[C@H](CO[C@@H]5O[C@@H](C)[C@H](O)[C@@H](O)[C@H]5O)[C@@H](O)[C@H](O)[C@H]4O)cc3O2)cc1O the results were Rv3671c inh -10, GDH-TPI counter 8, Mtb bLac sens -12, RecA splice inh -5, UGM FP inh 4 and FBA Mtb inh 5.
`CC1=NN(c2ccc(S(=O)(=O)O)cc2C)C(=O)C1` gave Rv3671c inh -10, GDH-TPI counter -8, Mtb bLac sens 6, RecA splice inh 91*, UGM FP inh 0, FBA Mtb inh -2 and GFP chromo cs 18*.
Screening N#CC1=C(N)Oc2nc(-c3ccccc3)[nH]c2C1c1cccnc1 (stereo unspecified) returned Rv3671c inh -7, GDH-TPI counter 7, Mtb bLac sens 3, RecA splice inh 78*, UGM FP inh -1, FBA Mtb inh 0 and GFP chromo cs 23*.
`COC(=O)c1cc(NC(=O)Nc2ccccc2OC)cc(C(=O)OC)c1` gave Rv3671c inh -13, GDH-TPI counter 5, Mtb bLac sens 9, RecA splice inh 40*, UGM FP inh -4, FBA Mtb inh 2 and GFP chromo cs >38.
Cc1cccc(NC(=O)c2cccc(N3C(=O)CCC3=O)c2)c1 was read as Rv3671c inh -1, GDH-TPI counter -2, Mtb bLac sens 11, RecA splice inh 1, UGM FP inh -2 and FBA Mtb inh 1.
`CCOC(=O)c1c(NC(=S)N2CCCCC2)sc2c1CCN(C(=O)OCC)C2` gave Rv3671c inh 1, GDH-TPI counter 8, Mtb bLac sens 80, RecA splice inh 33*, UGM FP inh 0, FBA Mtb inh 2 and GFP chromo cs 25*.
